Pf growth 48h – P. falciparum growth inhibition at 48 hours (one generation). 5.9% of 310,000 active. P. falciparum luciferase growth in erythrocytes, 48 h. Potency, µM (titrated, usually from 28.7 µM), most hits filed as inhibitors. AID 504832
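Read-out is firefly luciferase luminescence from an integrated reporter in P. falciparum, so falling signal marks reduced parasite growth. Infected erythrocytes were at 2% hematocrit and 0.1% parasitemia (final) in Albumax-supplemented RPMI 1640.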
HCV inh – blocks hepatitis C virus; Huh7.5.1 HCVcc-Cre infection, luciferase reporter, 44 h; Potency, µM (titrated, usually from 41.8 µM), most hits filed as inhibitors; 3.4% of 340,000 active; AID 651820
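Luciferase read-out (15 sec integration) after a 15 min room-temperature substrate step quantifies HCVcc-Cre infection. Cells, 1,000 per well, had compound added 4 h post-plating, then virus at ~0.5 moi, and were cultured 44 h.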
Pf growth 96h – P. falciparum growth inhibition at 96 hours; P. falciparum luciferase reporter growth, 96 h; Potency, µM (series often up to 28.7 µM), hits mostly inhibitors; AID 504834; 6.9% of 320,000 active
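Compounds incubated with erythrocytes infected by luciferase-expressing P. falciparum (2% hematocrit, 0.05% parasitemia final) for 96 hours, 37 C in 5% CO2. Growth inhibition scored as decreased luciferase luminescence.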
HCMV inh – blocks human cytomegalovirus replication | HFF cells, HCMV-luciferase reporter, 72 h; active compounds read low | activity change, negative = inhibition, % at 57.5 µM | 4.5% of 410,000 active | AID 1259415; in the data active = activity change below about -60%; inconclusive = no clear call, values can overlap the other calls; inactive = above about -39%
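Luciferase read-out from HCMV-luciferase-infected HFFs (MOI 1 PFU/cell) 72 h post infection at 37C; compounds added after 16 h cell attachment; activity normalized between buffer-only basal and Salinomycin (10uM) inhibitor controls.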
Hits are given with their value; – = inactive; ? = inconclusive; · = not tested or not shown; ! = not active in a repeat; [ ] = dose if it differs, or a comment. In the library only some 13% were active in any assay of this set; here they are far more common. Unless noted, calls follow the shape of the dose curve; as a rule, active = well fitted inhibition curve with a large enough effect; inconclusive = small, poorly fitted or top-dose-only effect, or another doubt; inactive = no such curve, though single readings can be large or run the other way.

SMILES	Pf growth 48h	HCV inh	Pf growth 96h	HCMV inh
COc1ccc(C(=O)Nc2cccc(-c3nc4ncccc4o3)c2C)cc1	·	–	?	–
COCCn1c(C)cc(O)c(C(c2ccc(Cl)cc2)N2CCCCC2)c1=O (centres undefined)	·	·	·	–
Cc1ccc(Nc2nnns2)cc1	–	–	–	–
Cc1ccc(CN2C(=O)C(=O)c3cc(Br)cc(C)c32)cc1	·	·	·	-103
Cc1ccc(N(Cc2cccs2)C(=O)c2ccc(Br)o2)cc1	·	·	·	–
COc1cc(OC)c(OC)cc1/C=N/NC(=O)C[n+]1ccccc1	–	–	–	?
Cc1ccc(-c2ccc(S(=O)(=O)N3CCCC3)cc2)cc1	–[5.75 µM]	–	–	–
CN1CCN(C(=O)CCN2C(=O)/C(=C\c3ccc(Cl)cc3)SC2=S)CC1	–	–	8.28µM	·
CN(C)c1ccc(C2N3CC4(C)CN2CC(C)(C3)C4O)cc1 (centres undefined)	·	–	4.7µM	–
CC(C)Sc1nc2c(c(=O)[nH]c(=O)n2C)n1CC(O)COc1ccccc1 (centres undefined)	–	–	–	?
CC(C)=CC(=O)O[C@@H]1Cc2cc3ccc(=O)oc3cc2OC1(C)C	–	3.2µM	–	–
COc1cc(OC)cc(C(=O)Nc2ccc(-n3cnnn3)c(C)c2)c1	–	7.1µM	–[5.75 µM]	–
Clc1ccc(CSc2nc3ccncc3[nH]2)cc1	·	–	4.7µM	–
Cc1ccc(S(=O)(=O)Nc2ccc(N3CCOCC3)cc2)cc1	·	–	–	–
O=C(CCn1cccc1)Nc1nccs1	–	–	?	–
Oc1cccc(/C=N/NC(=S)NCCN2CCOCC2)c1O	?	?	?	–
c1ccc(-c2nc(NCc3ccco3)c3ccccc3n2)nc1	2.6µM	?	2.9µM	-102
CC(C)C(=O)c1cc2c(cc1NC(=O)c1ccccc1F)OCCO2	·	·	·	–
O=C(Cn1nnc(-c2ccc(F)cc2)n1)Nc1cccc(S(=O)(=O)N2CCCC2)c1	?	22µM	13µM	-60
O=C(CSc1cn(CCNC(=O)c2c(F)cccc2F)c2ccccc12)Nc1ccccc1F	·	·	·	–
CC(C)CNC(=S)N1CCC(NC(=O)c2ccco2)CC1	–	–	12µM	–
O=C(NNC(=O)c1cnccn1)c1ccc(Cl)c(Cl)c1	?	?	3.7µM	–
Cn1c2ccccc2c2nn(-c3ccccc3)c(=O)cc21	–	–	10.4µM	–
O=c1cc(-c2c(F)c(F)c(F)c(F)c2F)oc2ccccc12	·	5µM	–	?
COc1ccc(CCNC(=O)CSc2cn(CCNC(=O)c3ccccc3F)c3ccccc23)cc1OC	·	·	·	–
SMILES	Pf growth 48h	HCV inh	Pf growth 96h	HCMV inh
CC1OC(OC2CC(O)C3(CO)C4C(O)CC5(C)C(C6=CC(=O)OC6)CCC5(O)C4CCC3(O)C2)C(O)C(O)C1O (centres undefined)	·	?	·	-72
CCOc1cc(/C=C2\C(=N)N3N=C(CC)SC3=NC2=O)ccc1OCCOc1ccc(NC(C)=O)cc1	?	–	2.6µM	–
Nc1ncnc(N2CCc3ccccc32)c1[N+](=O)[O-]	?	–	?	-83
Cc1ccc(CNC(=O)Nc2cc(C(=O)NCc3cccc(F)c3)ccc2N2CCCC2)cc1	·	·	·	–
COC(=O)c1c(NC(=O)CSc2nnc(Cn3nnc4ccccc43)n2C)sc(C)c1C	–	–	7.4µM	–
COc1ccc(S(=O)(=O)N2CCOCC2)cc1NC(=O)c1c(-c2ccccc2)noc1C	?	–	10µM	–
COc1cccc(-n2cc(C(=O)NCCc3ccc(C)cc3)c3ccccc3c2=O)c1	·	·	·	-60.6
Cc1cc(C)cc(N(C)S(=O)(=O)c2nnc(NC(=O)COc3ccc(C)c(C)c3)s2)c1	·	·	·	–
Cc1ccc2c(c1)c1c(c(=O)n(-c3cccc(Cl)c3)c(=O)n1CC(=O)NCCC1=CCCCC1)n2C	·	·	·	–
COc1cc(OC)c(NC(=O)NCc2ccc3c(c2)CCN3C(=O)c2ccccc2)cc1Cl	·	·	·	–
CC1CCn2c(nc3cc(C(=O)NCc4ccc(F)cc4)ccc32)C1 (centres undefined)	·	·	·	–
CCC[C@H]1[C@@H](NS(=O)(=O)c2ccc(C(F)(F)F)cc2)CC[C@@]23CCCN2C(=O)CCC[C@@H]13	·	·	·	–
Cc1cc(C)n(-c2nc3cc(Cl)ccc3nc2N2CCN(c3cccc(C)c3C)CC2)n1	·	·	·	–
COc1ccc(-c2coc3cc4oc(=O)c5ccccc5c4cc23)cc1F	–	?	–	-85
Cc1ccc(N2C(=O)c3[nH]nc(-c4ccc(Cl)cc4)c3C2c2ccc(F)cc2)cc1 (centres undefined)	·	·	·	-105
CC(C)C[C@@H](NC(=O)[C@H](Cc1ccccc1)NC(=O)c1cnccn1)B(O)O	0.0675µM	·	0.0301µM	·
CC(C)(C)c1ccc(OCc2nnc(-c3ccccc3)o2)cc1	·	·	·	–
O=C(NCC(c1cccs1)S(=O)(=O)c1cccs1)c1ccccc1 (centres undefined)	·	·	·	–
COc1cccc(-n2c(=O)c3c4c(sc3n(Cc3ccccc3C#N)c2=O)CCCC4)c1	·	·	·	–
Clc1ccc(-c2c[n+](Cc3ccc(Br)cc3)c3n2CCCCC3)cc1	0.41µM	–	0.059µM	-68
CC(=O)Nc1ccc(S(=O)(=O)NCCC(=O)Nc2cccc(Cl)c2)cc1	–	–	–	–
CCOC(=O)c1ccccc1NC(=O)Cn1c(-c2nonc2N)nc2ccccc21	–	?	–	-74
O=C(CSc1ccccc1)N1CCN(c2ccccn2)CC1	–	–	–	–
O=C(OCC#CCSc1nnc(-c2cccc3ccccc23)s1)c1cccs1	–	·	–	·
CCOc1ccc(C(=O)OCCN(CC)CC)cc1	–	–	–	–
SMILES	Pf growth 48h	HCV inh	Pf growth 96h	HCMV inh
C/C=C(\C)C(=O)N1CC2(CC(c3cccc(NC(=O)COc4ccc(Cl)cc4)c3)=NO2)C[C@@H]1C(N)=O (some centres undefined)	11.7µM	–	?	–
COc1ccccc1-c1c(C#N)c(N)nc2c1CCc1ccccc1-2	11.7µM	?	–	–
COc1ccccc1C(=O)Nc1nnc(SCc2cc(=O)c3ccccc3[nH]2)s1	·	·	·	–
COc1cc2c(cc1OC)C(=O)N1[C@H]3c4cc(Cl)ccc4OC[C@@H]3[C@H](c3ccccc3)[C@]1(C)C(=O)N2	15µM	?	9.3µM	?
CCN1CCCC1CN(Cc1cc2ccc(C)cc2[nH]c1=O)C(=S)Nc1cccc(OC)c1 (centres undefined)	10µM	?	–	–
CC(C)(C)C(=O)/C(=C/c1ccncc1)n1cncn1	7.4µM	2.2µM	–	-100
CCc1cccc(C)c1NC(=O)Cn1c(=O)cc(C(F)(F)F)c2c(C)nn(C)c21	·	·	·	–
CCC1=Nc2cc(C(=O)O)ccc2Sc2ccccc21	–	–[8.37 µM]	?	–
COc1ccccc1-n1c(/C=C/c2c(C)n(C)c3ccccc23)nc2ccccc2c1=O	·	·	·	-85
COc1ccc(COC(=O)c2[nH]c3c(c2C)C(=O)CC(c2ccc(OC)c(OC)c2)C3)cc1 (centres undefined)	·	·	·	–
CC1CCN(S(=O)(=O)c2ccc(NC(=O)C3CC3)cc2)CC1	?	–	?	–

Assay outcomes: PubChem, National Center for Advancing Translational Sciences (NCATS)
